# The list is not random: actives were taken first. Their share in the collection is about 4.8%.
# tim23-1 inh = growth inhibitors of tim23-1 mutant yeast; inhibition, % at 20 µM; S. cerevisiae tim23-1 growth, BacTiter-Glo luminescence, 24 h; hit rate 1.3% among 330,000;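 active = growth inhibition of the mutant yeast at or above 50%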;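 note: temperature-sensitive mutant grown at 25 °C; plate controls were DMSO-treated mutant yeast for no effect and medium wells lacking yeast for full effect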
# TIM10 inh = growth inhibitors of TIM10 yeast strain. S. cerevisiae TIM10 strain growth, BacTiter-Glo luminescence, 24 h. inhibition, % at 10 µM. hit rate 1.4% among 330,000. AID 463195;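 active = inhibition of 40% or more at the single tested concentration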;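 note: wild-type TIM10 isogenic control strain grown at permissive 25 °C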
# SKKanGAS inh = SKKanGAS growth inhibition; inhibition, % at 7.5 µM; AID 1662; hit rate 1.3% among 300,000; S. pyogenes SKKanGAS, kanamycin growth, BacTiter-Glo, 6 h;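 active = mean replicate score, as percent of positive control median, at least 50; inconclusive = mean below 50 but one replicate at or above 50; inactive = mean and every replicate below 50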;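 note: strain carries kanamycin resistance gene driven by streptokinase promoter and grows in 40 µg/ml kanamycin; loss of luminescence reflects streptokinase promoter inhibition or plain growth inhibition; 0% = median of DMSO wells and 100% = positive control at its reference dose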
# PfHsp90 yeast 2 = growth inhibition of yeast expressing Plasmodium Hsp90; S. cerevisiae expressing PfHsp90, BacTiter-Glo ATP, 48 h; yeast lacking PDR1 and PDR3 efflux regulators; inhibition, % at 9.4 µM; hit rate 0.32% among 310,000; AID 504621;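 active = every replicate shows inhibition above about 80%, whatever the replicate mean, limit read from the data; inconclusive = mean inhibition reaches the set limit but some replicate falls short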;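 note: 0% = DMSO neutral controls and 100% = 20 µM radicicol positive controls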
# NALP1 yeast inh = NALP1 inhibition | S. cerevisiae NALP1/ASC/caspase-1 growth, X-gal OD620, 72 h | inhibition, % at 10 µM | hit rate 0.61% among 280,000 | AID 2071; in the data active = inhibition mostly above about 24%, no sharp cut-off; inactive = mostly below about 32%
# tim10-1 inh = tim10-1 yeast growth inhibition | S. cerevisiae tim10-1 ts strain growth, BacTiter-Glo, 24 h | hit rate 2.2% among 330,000 | inhibition, % at 20 µM;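 active = inhibition of at least 40%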;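 note: mutant grown at 25 °C; 0% = DMSO wells with yeast and 100% = wells holding no yeast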
# tim10-1 confirm = tim10-1 yeast growth inhibition, confirmed; hit rate 56% among 7,400; inhibition, % at 20 µM; shares compounds with tim10-1 inh; S. cerevisiae tim10-1 ts strain growth, BacTiter-Glo, 24 h;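 active = inhibition of yeast growth at or above a set limit in either of two repeat tests at 20 µM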;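 note: tim10-1 mutant grown at permissive 25 °C to find synthetic lethal compounds; 0% = DMSO yeast wells and 100% = medium wells without yeast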
# TIM10 conf = TIM10 yeast growth inhibition, confirmed; shares compounds with TIM10 inh; S. cerevisiae tim10 strain growth, BacTiter-Glo luminescence, 24 h; inhibition, % at 10 µM; hit rate 63% among 4,600; AID 463215;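 active = inhibition of yeast growth at or above a set limit in either of two replicates at 10 µM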;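 note: this counterscreen used the strain with wild-type TIM10; 0% = yeast with DMSO and 100% = medium wells lacking yeast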
# tim23-1 confirm = tim23-1 yeast growth inhibition, confirmed. shares compounds with tim23-1 inh. S. cerevisiae tim23-1 growth, BacTiter-Glo luminescence, 24 h. inhibition, % at 20 µM. hit rate 83% among 4,400;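 active = inhibition above about 39% in either of two replicate wells at 20 µM, limit read from the data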;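 note: temperature-sensitive tim23-1 mutant grown at 25 °C; 0% = DMSO wells with yeast and 100% = medium wells without yeast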
# Starred values were filed as active, the others as inactive; ? = inconclusive; · = no result shown.
SMILES,tim23-1 inh,TIM10 inh,SKKanGAS inh,PfHsp90 yeast 2,NALP1 yeast inh,tim10-1 inh,tim10-1 confirm,TIM10 conf,tim23-1 confirm
CNC(=S)N1CCC(NC(=O)c2ccco2)CC1,-7.8,-0.7,3.1,·,·,-9.8,·,·,·
C[C@@H]1COC(=O)[C@@H](NC(=O)OCC2c3ccccc3-c3ccccc32)C/C=C\C[C@@H](CC(=O)N(CCO)Cc2ccccc2)C(=O)N1,14.4,-4.1,·,-3.5,·,3.2,·,·,·
Cc1nc(N2CCN(Cc3ccc(Cl)cc3)CC2)c2oc3ccccc3c2n1,53.6*,42.0*,15.7,-24.8,33.3,53.0*,36.4*,49.0*,43.4*
CCN1C(=O)[C@H]2[C@@H](c3ccc(C)cc3)N3C(=O)N(c4cccc(Cl)c4)C(=O)[C@@]3(CC)[C@H]2C1=O,7.2,1.7,0.2,-4.3,·,0.6,·,·,·
CC(C)N1C(=O)/C(=C/c2nc3ccccc3c(=O)n2-c2ccccc2)c2ccccc21,59.7*,47.3*,3.5,-25.0,31.8,46.0*,40.0*,44.0*,57.5*
Cc1ccccc1OCCCN1C(=O)C(=O)c2cccc(C)c21,74.4*,26.0,-1.4,-0.5,9.4,54.4*,38.9*,·,26.8
Cc1ccc(NC2=C(Cl)C(=O)OC2OC(=O)c2ccc(C)cc2)cc1 (stereo unspecified),42.7,36.3,-1.0,16.8,-1.6,29.2,·,·,·
COc1ccccc1-[n+]1c(C)cc(/C=C2\Sc3ccccc3N2C)cc1C,70.1*,74.6*,45.1,-26.3,·,57.5*,76.9*,60.0*,71.8*
Cc1cccc(CS(=O)(=O)c2ncc(Cl)c(C(=O)Nc3c(C)cccc3C)n2)c1,55.8*,8.7,-20.7,-10.1,-3.9,46.2*,-54.9,·,20.6
COc1ccc(-[n+]2c(C)cc(/C=C3\Sc4ccccc4N3C)cc2C)cc1,81.5*,66.2*,39.6,-28.2,28.4*,76.7*,76.2*,67.4*,83.5*
O=[N+]([O-])/C=C/c1cn(Cc2ccc(Cl)cc2)c2ccccc12,72.7*,64.0*,-10.1,?,27.9,65.4*,57.6*,30.4*,75.3*
S=c1[nH]nc(C2CCCCC2)n1/N=C/C=C/c1ccccc1,57.4*,39.2,4.4,-20.7,13.2,54.0*,30.6,·,37.3
COc1ccc(OC)c(NC(=O)c2ccccc2OC(C)=O)c1,54.0*,21.5,1.3,-17.3,·,62.4*,32.2*,·,49.5*
O=[N+]([O-])c1cnc(Sc2ccncn2)s1,68.5*,81.9*,17.5,103.0*,8.7,46.8*,49.1*,95.4*,52.6*
CC1(C)[C@@H](O)CC[C@]2(C)[C@H]3C(=O)C=C4[C@@H]5C[C@@](C)(C(=O)O)CC[C@]5(C)CC[C@@]4(C)[C@]3(C)CC[C@@H]12,-3.2,-7.6,15.4,-20.2,36.5,-32.8,·,·,·
CN(C)c1ccc(/C=C/c2ccc3ccccc3[n+]2C)cc1,75.2*,80.6*,?,54.2,60.3*,84.5*,81.4*,8.6,76.1*
S=C(Nc1ccc(Cl)c(Cl)c1)N1CCCC1,-0.3,11.5,2.3,13.6,11.2,15.0,·,·,·
O=c1c(Cl)cc(Cl)nn1-c1ccccc1,-12.2,-27.1,-0.1,-5.8,10.5,-25.4,·,·,·
O=C(NCCC1=CCCCC1)C(=O)NCC1OCCCN1S(=O)(=O)c1ccccc1 (stereo unspecified),13.1,6.1,-1.5,5.6,21.5,12.9,·,·,·
Cc1cc(-c2ccc(C)c(S(=O)(=O)NCCc3ccco3)c2)on1,20.1,5.9,0.2,10.7,-21.4,-22.4,·,·,·
COc1ccc(NC(=O)CSc2ccc3nnc(CCNC(=O)c4ccccc4)n3n2)cc1OC,4.0,3.8,7.2,13.6,13.8,-9.9,·,·,·
Cc1cc(=O)[nH]c(SCC(=O)C23CC4CC(CC(C4)C2)C3)c1C#N,74.2*,72.7*,-0.4,23.3,-22.6,66.0*,60.2*,58.7*,48.9*
Fc1ccccc1/C=N/n1c(C2CCCCC2)n[nH]c1=S,65.1*,47.8*,3.5,-15.6,-1.2,43.4*,35.4*,51.5*,61.2*
COc1ccccc1-c1nc2s/c(=C\c3cccs3)c(=O)n2n1,77.6*,57.3*,21.8,-13.7,-0.5,63.9*,29.1,-17.9,76.3*
CC(=O)NCCn1c(SCc2ccc(C)cc2C)nc2ccccc2c1=O,55.9*,34.1,5.9,4.2,-1.2,40.1*,27.2,·,33.3
SMILES,tim23-1 inh,TIM10 inh,SKKanGAS inh,PfHsp90 yeast 2,NALP1 yeast inh,tim10-1 inh,tim10-1 confirm,TIM10 conf,tim23-1 confirm
N#C/C(=C\c1cccc(NC(=O)c2ccccc2Cl)c1)C(=O)NCCc1ccccc1,60.0*,57.0*,-1.5,-121.3,30.0,66.1*,61.3*,3.8,57.0*
O=C(O)c1sc2ncccc2c1OCc1ccccc1,18.9,-2.6,-11.6,-5.6,-7.2,-9.5,·,·,·
CC(C)NC(=O)NS(=O)(=O)c1cnccc1NC1CC2CCC1C2 (stereo unspecified),-9.5,5.7,8.9,19.8,-11.8,-3.3,·,·,·
CCc1ccc(-c2nc(NC(=S)NC(=O)c3cccs3)sc2C)cc1,2.3,5.0,3.8,-13.2,-2.2,11.2,·,·,·
COc1cc(-c2nc3ccccc3s2)ccc1O,51.8*,49.3*,1.6,-14.2,11.3,50.2*,53.4*,48.0*,54.9*
Cc1cc2c(cc1C)-c1nnnn1C(C)(C)C2,21.0,-7.7,-8.9,-10.5,0.1,6.8,·,·,·
CCNC(=S)N1CCN(c2nc(CC)nc3sc4c(c23)CCCC4)CC1,28.2,23.0,9.8,-9.4,5.5,-1.3,·,·,·
O=C(NCc1cccnc1)/C(=C/c1ccc(-c2ccc(Cl)cc2)o1)S(=O)(=O)c1ccccc1,59.2*,52.7*,-1.8,22.1,5.8,52.4*,48.4*,49.1*,57.2*
Oc1c(C2=NCCNC(C(F)(F)F)=C2)ccc2ccccc12,58.6*,43.6*,-26.8,-4.9,4.9,48.4*,31.2,42.8*,70.9*
COc1ccc(C(=O)Nc2ccc3cn[nH]c3c2)c(OC)c1,7.9,3.4,2.9,-9.2,1.3,-10.3,·,·,·
Cc1ccc(S(=O)(=O)NCc2ccco2)cc1C,-4.9,4.7,3.8,8.9,24.3,3.2,·,·,·
CC(C)(Oc1ccc(Cl)cc1)C(=O)NCc1ccncc1,6.2,5.1,-1.8,1.6,37.9,13.4,·,·,·
C/C(=N/NC(=O)c1ccco1)c1cccc(NC(=O)c2ccc(C)o2)c1,6.4,23.0,-1.2,14.0,-1.6,13.2,·,·,·
CCOC(=O)/C=C/C(=O)OCC(=O)Nc1ccc(Cl)cc1Cl,53.5*,29.8,2.7,-1.3,28.2*,47.5*,45.7*,·,73.4*
CCC(C)NC(=O)Cc1c(OC)ccc2cc(Br)ccc12 (stereo unspecified),5.0,-3.1,-8.3,0.1,11.6,7.1,·,·,·
O=C(Cn1cccc1C(=O)c1ccccc1)NCc1cccc(Cl)c1,6.4,6.9,0.2,-18.0,4.6,-1.3,·,·,·
